The values that follow come from PubChem BioAssay AID567 (The Scripps Research Institute Molecular Screening Center, 2006).

In all, about 65,000 compounds went through this assay and about 370 (0.57%) were called active.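 How the source made its calls: active means activation above the screen-wide mean activation plus 3 SD (cut at about 19% in these data); inactive means the rest.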 Shown is part of a subset that was picked to be rich in actives.

In this experiment the target is 5-hydroxytryptamine receptor 1A (Homo sapiens) (UniProt P08908). The experiment in a line: human 5-HT1a receptor agonists, primary screen, cell-based, CHO, Ga15 NFAT-bla reporter (AID 567).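 Further: 0% = DMSO wells and 100% = 5-CT at EC100.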 Conditions: CHO 5-HT1a Ga15 NFAT-bla reporter, FRET ratio; at 10 µM; hits give high values; 0% basal, 100% maximal reference agonist.
Sequence of 5-hydroxytryptamine receptor 1A (Homo sapiens) (P08908 whole entry, looked up): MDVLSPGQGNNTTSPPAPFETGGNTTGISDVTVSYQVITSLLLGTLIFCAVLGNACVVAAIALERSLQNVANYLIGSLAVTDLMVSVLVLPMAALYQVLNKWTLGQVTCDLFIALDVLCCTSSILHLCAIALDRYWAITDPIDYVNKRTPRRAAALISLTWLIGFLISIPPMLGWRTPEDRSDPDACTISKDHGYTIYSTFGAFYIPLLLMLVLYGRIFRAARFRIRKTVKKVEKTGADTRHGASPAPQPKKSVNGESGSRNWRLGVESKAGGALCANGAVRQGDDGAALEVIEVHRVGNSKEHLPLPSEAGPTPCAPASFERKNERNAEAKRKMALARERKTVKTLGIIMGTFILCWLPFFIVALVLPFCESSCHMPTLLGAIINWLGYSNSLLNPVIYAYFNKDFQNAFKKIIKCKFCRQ
For `COc1ccc(NC(C)=O)cc1NC(=O)CN1CCN(c2ccccn2)CC1`, the activation is -1.16% (inactive).
On to `CC1=C(C(=O)OCc2ccccc2)C(c2ccco2)n2ncnc2N1` (centres undefined), for which the activation was 2.82% (inactive).
With `CC(=O)Cc1nsc(NC(=O)c2csc3c2CCCC3)n1`, the activation is 0.34% (inactive).
`O=C(CSC1=NCCS1)Nc1nc(-c2ccccc2)cs1`: the activation was -0.71% (inactive).
As for `O=C(Nc1ccc(Cl)cn1)Nc1cccs1`, the activation is -4.12% (inactive).
Turning to `CCOc1ccc(Cn2nnc(C(=O)Nc3ccc(OC)cc3OC)c2N)cc1`, the activation is 3.25% (inactive).
In the case of `CC(C)Cn1c(N)c(C(=O)NCc2cccs2)c2nc3ccccc3nc21`, the activation is 77.6% (active).
For `CCOC(=O)C1C(=O)C=C(c2ccc(OC)cc2)CC1c1ccco1` (centres undefined), the activation was -1.83% (inactive).
For the compound `CCCCOc1ccc(Cl)cc1CSc1nncn1N`, the activation is -1.4% (inactive).
For `CCn1nnc(NC(=O)c2c(OC)cccc2OC)n1`, the activation is 0.51% (inactive).
For `COc1ccc(-c2nn(-c3ccccc3)cc2C(=O)Nc2nc(CC(C)=O)ns2)cc1`, the activation was 59.1% (active).
Turning to `Cc1csc(NC(=O)NC2(C(F)(F)F)Oc3ccccc3O2)n1`, the activation was 1.56% (inactive).
Turning to `Cc1cc(NC(=O)c2cnn3cccnc23)n(-c2ccccc2)n1`, the activation is 1.07% (inactive).
As to `O=C(O)c1ccc(F)c(S(=O)(=O)Nc2ccccc2)c1`, the activation is 1% (inactive).
As for `COc1ccc(C(C(O)C(=O)c2c[nH]c3ccccc23)N2CCN(c3ccccc3)CC2)cc1` (centres undefined), the activation was -3.45% (inactive).
Regarding `O=C(Nc1cc(N2CCOCC2)ncn1)NC1(C(F)(F)F)Oc2ccc(Cl)cc2O1` (centres undefined), the activation is -2.08% (inactive).
`CC(C)CCNC(=O)C(C)N(C(=O)Cn1nnc(-c2ccc(F)cc2)n1)C1CCCC1` (centres undefined): the activation was 0.97% (inactive).
As for `c1ccc(Nc2n[nH]nc2-c2ccccc2)cc1`, the figure is 0.42% (inactive); as for `CCOC(=O)NC(C(F)(F)F)(C(F)(F)F)P(=O)(c1ccccc1)c1ccccc1`, -0.98% (inactive); as for `CCc1c(C)nc2cc(-c3cccs3)[nH]n2c1=O`, -3.62% (inactive).
In the case of `C=CCNc1nnc(SCC(=O)N2CCCCC2)c2ccccc12`, the activation is 0.32% (inactive).
Regarding `CCCS(=O)(=O)Nc1c(C(=O)O)[nH]c2ccccc12`, the activation is -2.21% (inactive).
Consider `O=C(CN1CCN(c2ccccc2F)CC1)c1ccc2c(c1)OCO2`, for which the activation is -1.08% (inactive).
With `COC(=O)c1ccc(S(=O)(=O)c2ccc(C(=O)OC)s2)s1`, the activation is 2.5% (inactive).
With `COc1ccc(Cn2c(=O)sc3ccccc32)cc1OC`, the activation was 1.04% (inactive).
On to `CCC(=O)c1ccc(OCC(O)CN2CCN(c3cccc(C(F)(F)F)c3)CC2)cc1` (centres undefined), for which the activation is 36.5% (active).
As for `CCOC(=O)Cc1csc(NC(=O)CSc2nc(C)cc(=O)[nH]2)n1`, the figure is -1.16% (inactive); as for `Cc1onc(-c2ccccc2)c1C(=O)Nc1ccccc1C#N`, -0.43% (inactive).
In the case of `c1cnn(-c2cc(N3CCOCC3)ncn2)c1`, the activation was 42% (active).
For the compound `O=C1Nc2c(Br)cc(Br)cc2C1(O)N1CCOCC1` (centres undefined), the activation is 0.9% (inactive).
For `COC(=O)CNC(=O)c1ccc2c(c1)S(=O)(=O)c1ccccc1C2=O`, the activation is 1.02% (inactive).
As for `CCOC(=O)C1=C(C)NC(C)=C(C(=O)OCC)C1c1ccccn1`, the figure is -1.2% (inactive); as for `CC1Cn2c(nnc2-c2cccs2)S1` (centres undefined), 0.5% (inactive); as for `CCc1c(C)nc(N2CCN(Cc3ccccc3)CC2)[nH]c1=O`, -1.04% (inactive).
For the compound `COc1cccc(C2/C(=C(/O)c3ccncc3)C(=O)C(=O)N2CCCN(C)C)c1` (centres undefined), the activation was -2.65% (inactive).
With `COC(=O)C1=CN(C)C=C(C(=O)OC)C1c1ccc(Cl)cc1Cl`, the activation was 13.7% (inactive).
Consider `O=c1ccc2cc(S(=O)(=O)N3CCN(c4ccccc4)CC3)ccc2o1`, for which the activation is -2.8% (inactive).
As to `COCCCn1c2nc3ccccc3nc2c2c(=O)n(Cc3ccc(Cl)cc3)c(C)nc21`, the activation was 1.36% (inactive).
For the compound `CCOc1ccc(NS(=O)(=O)c2ccc(OCC(=O)NCCCOC)cc2)cc1`, the activation is -1.21% (inactive).
Take `O=C(CCCn1c(=O)[nH]c2cc(Cl)ccc2c1=O)NCCN1CCN(c2ccccc2)CC1`: the activation was -0.6% (inactive).
As for `O=C(O)C1CCCN(S(=O)(=O)c2cccc3cccnc23)C1` (centres undefined), the activation was -4.76% (inactive).
As for `C=CCn1c(N)c(S(=O)(=O)c2cccs2)c2nc3ccccc3nc21`, the activation was -0.33% (inactive).
Regarding `CCOC(=O)c1cc2cc(-c3c(C(=O)OCC)oc4cc(O)cc(O)c4c3=O)ccc2o1`, the activation was 20.4% (active).
Regarding `Cc1ccc(-n2nc3cc(Cl)c(NC(=O)c4ccco4)cc3n2)cc1`, the activation was 0.44% (inactive).
Take `Cc1ccc(C(C)C)c(OCc2nnc(SCC(=O)Nc3nccs3)n2C)c1`: the activation is -0.25% (inactive).
In the case of `CCOC(=O)C(C)Oc1cccc2c(=O)n(CC(=O)N3CCc4ccccc43)ccc12` (centres undefined), the activation was -0.82% (inactive).
Regarding `COc1ccc(O)c(C=Nc2cc(C)on2)c1`, the activation is -4.57% (inactive).
In the case of `Fc1cnc(N2CCOCC2)nc1NCc1ccccc1`, the activation is -1.58% (inactive).
As for `CCOC(=O)Cn1c(=O)oc2cc(S(=O)(=O)N(C)Cc3ccco3)ccc21`, the figure is -3.37% (inactive); as for `O=C(Nc1ccccc1N1CCN(C(=O)c2ccccc2)CC1)c1ccc2c(c1)OCO2`, 60% (active).
Regarding `CN(C)S(=O)(=O)c1ccc(Oc2ccc(S(=O)(=O)N(C)C)cc2)cc1`, the activation was -1.45% (inactive).
Regarding `CCOC(=O)C1(Cc2ccc(O)cc2)NC(c2ccccc2F)C2C(=O)N(C)C(=O)C21` (centres undefined), the activation is -1.57% (inactive).
As for `COc1ccccc1N1CC(O)=C(c2nc3ccccc3s2)C1=N`, the activation was -3.98% (inactive).
Turning to `O=S(=O)(N1CCOCC1)N1CCN(c2ccccc2F)CC1`, the activation is -0.75% (inactive).
As for `CC(=O)Cc1nsc(NC(=O)c2ccc(COc3ccc(C)cc3)o2)n1`, the activation was -1.31% (inactive).
Consider `O=C(CSc1ncccn1)NCCc1ccccc1`, for which the activation was 0.69% (inactive).
With `CC1CCCC(C)N1CCCNC(=O)c1cc2c(=O)n(C)c3ccccc3c2n1C` (centres undefined), the activation is -1.82% (inactive).
For `O=C(NC1CCCCC1)n1c(=O)oc2cc(S(=O)(=O)N3CCCCC3)ccc21`, the activation was 1.83% (inactive).
For the compound `Cc1nc2ccccc2cc1O`, the activation was 0.14% (inactive).
Consider `Cc1cc(NC(=O)Cn2nc(C(F)(F)F)c3c2CCCC3)no1`, for which the activation is -1.46% (inactive).
As for `O=c1c(-c2ccc3c(c2)OCCO3)c(C(F)(F)F)oc2cc(O)cc(O)c12`, the activation is 2.15% (inactive).
`CN(C)/C=C1/Nc2ccccc2C1=O`: the activation is -1.11% (inactive).
With `Cc1cc(C)c(NC(=O)CS(=O)CC(=O)Nc2cccnc2)c(C)c1` (centres undefined), the activation is 0.42% (inactive).
As for `O=C(CN1CCOCC1)Nc1c(-c2ccccc2)c2cc(Br)ccc2[nH]c1=O`, the figure is -1.84% (inactive).
As for `COc1cccc2c(C)c(C(=O)O)[nH]c12`, the activation is 1.98% (inactive).
As to `N#Cc1cccc(CSc2nnc(CCCO)n2-c2ccccc2)c1`, the activation is 77% (active).
For `O=C(c1ccc2c(c1)OCCO2)C1CCN(S(=O)(=O)c2cccc(F)c2)CC1`, the activation is -3.42% (inactive).
On to `O=C(CSc1ncccn1)NC(=O)NCc1ccccc1`, for which the activation is -2.73% (inactive).
As for `O=C1c2ccncc2C(=O)N1C1CCCCC1`, the activation is -3.22% (inactive).
As to `CCC12CN3CC(CC)(CN(C1)C31C(=O)N(C)c3ccc(C)cc31)C2=O` (centres undefined), the activation is -2.01% (inactive).
In the case of `C=CCSC1=C(C#N)C(c2cc(Br)c(O)c(OC)c2)CC(=O)N1` (centres undefined), the activation was 1.53% (inactive).
Take `c1ccc2cc(OCCN3CCCC3)ccc2c1`: the activation is -1% (inactive).
As for `Cc1ccc(S(=O)(=O)C(C#N)c2nc3ccccc3nc2N2CCCC2)cc1C` (centres undefined), the figure is 1.05% (inactive); as for `COc1cccc(Oc2ccc(N)cc2)c1`, -1.26% (inactive).
Consider `CCC(=O)Nc1ccccc1C(=O)N1CCN(Cc2ccccc2)CC1`, for which the activation is -6.46% (inactive).
With `Cc1nc(NC(=O)CCC(=O)O)sc1C(=O)N(C)C`, the activation is -1.18% (inactive).
Take `CCOC(=O)CN(C(=O)CN1CCOCC1)c1ccc(Br)cc1`: the activation is -0.22% (inactive).
For `CCC(=O)c1ccc(OCC(O)CN2CC(C)OC(C)C2)cc1` (centres undefined), the activation is -2.72% (inactive).
Regarding `CCOC(=O)CSc1nnc(-c2ccncc2)o1`, the activation was -4.83% (inactive).
As for `CCCOC(=O)c1cc2ccccc2oc1=O`, the activation was -1.25% (inactive).
As for `O=C(Nc1ccc(Cl)cn1)c1cnn2cccnc12`, the activation is 193% (active).
As for `CC1CCCCN1CC(=O)NCc1ccc2c(c1)OCO2` (centres undefined), the figure is 0.18% (inactive); as for `CCOC(=O)C1CCN(C(c2cc3cc(C)cc(C)c3[nH]c2=O)c2nnnn2C2CCCCC2)CC1` (centres undefined), -0.97% (inactive); as for `COc1cccc(-n2c(Cc3cc(=O)[nH]c(=O)[nH]3)nnc2SCC(=O)Nc2ccccc2)c1`, -5.6% (inactive).
With `CC(C)(C)OC(=O)c1c(N)n(CCCN2CCCC2=O)c2nc3ccccc3nc12`, the activation is 4.61% (inactive).
As for `N#Cc1c(N)n(CCOC(=O)c2ccc(Cl)cc2)c2nc3ccccc3nc12`, the figure is 27.6% (active); as for `Cc1ccc(CNC(=O)CN2CCN(Cc3ccc(Cl)cc3)C2=O)cc1`, 0.67% (inactive).
As for `CC1(C)NC(=O)N(CCOc2cccc(Oc3ccccc3)c2)C1=O`, the figure is -2.31% (inactive); as for `c1cc(-c2nn[nH]n2)ccc1CN1CCCCC1`, -2.19% (inactive).
On to `Cc1ccccc1CSCC(=O)NC(=O)NC(C)(C)C`, for which the activation is -1.47% (inactive).
As for `CCCCC(=O)N1CC2(C)CN(C(=O)CCCC)CC(C)(C1)C2=O`, the activation is -3.12% (inactive).
As for `COc1cccc(OCC(O)CN2CCN(CCO)CC2)c1` (centres undefined), the figure is 1% (inactive); as for `CCn1c(=O)cc(OCC(=O)NCCCN2CCN(c3cccc(Cl)c3)CC2)c2ccccc21`, -3.65% (inactive); as for `COc1ccccc1N(CC(=O)N1CCCCC1)S(=O)(=O)c1ccccc1`, -2.64% (inactive).
